Assay outcomes (PubChem BioAssay)
Shown are actives, neighbours in structure and some others; about 8.6% of the full set was active somewhere.
Lassa entry: Lassa virus entry inhibition; 18,000 compounds, 4.1% hits; Potency, µM (highest dose often 49.2 µM), hits mostly inhibitors; Lassa virus pseudotyped entry inhibition, cell-based qHTS; AID 720533
MARV entry inh: blocks Marburg virus binding or cell entry | AID 720532 | Potency, µM (doses to about 49.2 µM), actives largely listed as inhibitors | 18,000 compounds, 6.5% hits | Marburg virus pseudotype entry/binding inhibition, cell-based
Of the large screens only hits and unclear results are named; the others gave an inactive call; ! = a repeat was not active. Calls follow the shape of the full dose curve; tested in HEK293 cells.

Cc1ccc(CN2[C@@H](CC(C)C)COc3c(Cl)cccc3S2(=O)=O)cc1	none
CCN(CC)C1CCN(C(=O)c2cnn(-c3nccc(-c4ccccc4OC)n3)c2-c2ccco2)C1 (stereo not drawn)	none
Cc1ccc(F)cc1-c1ccc(C(=O)N=C(N)N)o1	none
COc1c(C2=CC(=O)N(C)C2=O)c2c(n1C)C(=O)c1ccccc1C2=O	MARV entry inh 20µM
CC[C@@H](C(=O)O)[C@@H]1O[C@@H]([C@@H](C)[C@H](O)[C@H](C)C(=O)[C@H](CC)[C@H]2O[C@]3(C=C[C@@H](O)[C@]4(CC[C@@](C)([C@H]5CC[C@](O)(CC)[C@H](C)O5)O4)O3)[C@H](C)C[C@@H]2C)[C@@H](C)C[C@@H]1C	Lassa entry 1µM, MARV entry inh 6.3µM
CN1CCN(CCC=C2c3ccccc3Sc3ccc(S(=O)(=O)N(C)C)cc32)CC1	Lassa entry 20µM, MARV entry inh 10µM
O=C(Nc1ccc(Cl)cc1)Nc1ccc(Cl)c(C(F)(F)F)c1	Lassa entry 14.1µM, MARV entry inh 11.2µM
C[C@@]12CC[C@H](O)C[C@@H]1CC[C@H]1[C@H]2CC[C@@]2(C)[C@@H](C3=CC(=O)OC3)CC[C@]12O	Lassa entry 0.891µM, MARV entry inh 1µM
Cn1ccc(C(=O)NCC2CCC3(CCN(Cc4cc(F)cc(F)c4)CC3)O2)n1 (stereo not drawn)	none
COc1ccccc1C1CN(Cc2ccc(Sc3nncn3C)o2)Cc2ccccc2O1 (stereo not drawn)	none
COP(=S)(OC)Oc1ccc([N+](=O)[O-])cc1	Lassa entry inconclusive, MARV entry inh 11.2µM
CN(C)c1ccc2c(-c3ccccc3)c3ccc(=[N+](C)C)cc-3oc2c1	Lassa entry 3.2µM, MARV entry inh 2.5µM
Nc1ccc(O)cc1	Lassa entry 45µM, MARV entry inh 50µM
Nc1nc(N)c2nc(CNc3ccc(C(=O)N[C@@H](CCC(=O)O)C(=O)O)cc3)cnc2n1	none
COC(=O)C1=C(C(=O)OC)[C@@H]2N(CC=C(C)C)c3ccccc3[C@@]23CCC(=O)N(CCc2ccccn2)C3=N1	none
COc1cc(OC)cc(-c2sc3ccccc3c(=O)c2I)c1	Lassa entry inconclusive, MARV entry inh 18µM
CN1c2ccccc2[C@@]2(O)C(=O)[C@@]1(C)[C@@H]1CCC=C[C@H]12	none
COc1ccc(CNc2nc(-c3ccccc3CN(C)C)nc3ccccc23)c(OC)c1	Lassa entry inconclusive, MARV entry inh 7.9µM
COC(=O)CC1C(C)(C)C(OC(C)=O)C2[C@H](OC(C)=O)[C@]34O[C@]2(O)[C@]1(C)C3CC[C@]1(C)C4=CC(=O)OC1c1ccoc1 (stereo partly drawn)	Lassa entry inconclusive, MARV entry inh 7.9µM
c1ccc2c(-n3ccnc3)nc(-c3ccoc3)nc2c1	MARV entry inh inconclusive
COc1ccccc1-c1cncnc1NCc1cccc(C)c1	none
Cc1ccccc1-n1c(CF)nc2ccc(N)cc2c1=O	none
COC1C(O)C(C)O[C@H](OC2CC[C@@]3(C=O)C4CC[C@]5(C)C(C6=CC(=O)OC6)CC[C@@]5(O)C4CC[C@@H]3C2)C1O (stereo partly drawn)	Lassa entry 0.1µM, MARV entry inh inconclusive
Cc1nc2ccc(C(=O)NCC3CCC4(CCN(Cc5cccnc5)CC4)O3)cc2nc1C (stereo not drawn)	MARV entry inh inconclusive
CC(C)(C)c1nc(-c2ccccc2)oc1Nc1ccc2ccccc2c1	none
COC(=O)[C@@H]1CCCN1Cc1ccc2c(c1)CN(Cc1ccccc1F)CCO2	none
C[C@@H]1C(c2ccccc2)=CC(=O)c2nc3ccccc3cc2[C@@H]1C(=O)N1CCCC1	none
COC1C(O)C(C)O[C@@H](OC2CC[C@@]3(C)C4CC[C@]5(C)C(C6=CC(=O)OC6)CC[C@@]5(O)C4CC[C@@H]3C2)C1O (stereo partly drawn)	Lassa entry 0.1µM, MARV entry inh 0.079µM
C#CCCCON=C1C[C@@H](O)[C@H](O)[C@H]2[C@@H]3C(=O)N(Cc4ccccc4)C(=O)[C@@H]3CC[C@H]12	none
COc1cc(=O)n2c(c1C(=O)NCc1ccco1)CCN(Cc1cccc(Cl)c1)CC2	none
CCCCCCCCCCOCCC(=O)O	none
O=C(Nc1cc(C(F)(F)F)cc(C(F)(F)F)c1)c1cc(Cl)ccc1O	Lassa entry 1.12µM, MARV entry inh 1µM
CC[C@]1(O)CC[C@H]2[C@@H]3CCC4=CCCC[C@@H]4[C@H]3CC[C@@]21C	Lassa entry 14µM
Cc1ccc2c(c1)CN(CCC(=O)NCc1cc(C)n(C)n1)CC(C)O2 (stereo not drawn)	none
COC(=O)[C@@H]1[C@@H](c2cccc(C(F)(F)F)c2)NC(=O)N(Cc2ccccc2)[C@@H]1C	none
O=C(CN1Cc2ccccc2OC(c2ccsc2)C1)N1CCC(c2nc3ccccc3[nH]2)CC1 (stereo not drawn)	MARV entry inh inconclusive
c1ccc2c(N3CCNCC3)nc(-c3ccoc3)nc2c1	none
CC(C)CCCC1(C)C=Cc2c(O)c3c(c(CCC(C)C)c2O1)OC12C(CC4CC1C(C)(C)OC2(CCC(C)C(=O)O)C4O)C3=O (stereo not drawn)	none
CCCCC[C@H](O)/C=C/C=C\C/C=C\C/C=C\CCCC(=O)O	none
Fc1ccc(-c2ncn(C3CCNCC3)c2-c2ccnc(Oc3ccc(F)c(F)c3)n2)cc1	Lassa entry inconclusive, MARV entry inh 3.5µM
CCN1C(N(C)CCc2c[nH]c3ccccc23)=NC(c2cccc(C(F)(F)F)c2)C(C(=O)OC)=C1C (stereo not drawn)	MARV entry inh inconclusive
CCCC(C)(C)C(=O)Nc1ccc(Cl)cc1	none
COc1ccccc1N1CCN(CCCCNC(=O)c2ccc(-c3ccc(C(C)=O)cc3)cc2)CC1	MARV entry inh inconclusive
CCOC(=O)N(C)C(=O)CSP(=S)(OCC)OCC	none
N=C(N)SCCN=C(N)N	none
C#CCCCON=C1C[C@@H](O)[C@@H](O)[C@@H]2[C@H]3C(=O)N(C(C)(C)C)C(=O)[C@@H]3CC[C@H]12	none
CCN(CC)CCNC(=O)c1cnn(-c2ncc3c(n2)-c2ccc(OC)cc2CC3)c1C	Lassa entry inconclusive, MARV entry inh 12.6µM
COc1cc(COc2cc(N)c(Cl)cc2C(=O)CCC2CCN(CCNS(C)(=O)=O)CC2)cc(OC)c1	Lassa entry inconclusive, MARV entry inh 7.9µM
COc1ccc([C@]23Cc4ccccc4[C@H](O2)C2=C(CC(C)(C)CC2=O)O3)cc1	none
CCN1C(=NCc2cccc(C(F)(F)F)c2)NC(c2cccs2)C(C(=O)OC)=C1C (stereo not drawn)	MARV entry inh inconclusive
CNc1ccnc(-c2ccccc2CN(C)C)n1	none
CN(C)CCCSC(=N)N	MARV entry inh 14µM!
O=C(c1n[nH]c2c1CCCC2)N1CCOc2ccc(C(O)C3CCCCC3)cc2C1 (stereo not drawn)	Lassa entry 8.9µM, MARV entry inh 11µM
COc1cc2c(cc1OC)-c1c(O)c(OC)cc3c1[C@H](C2)N(C)CC3	none
Cn1cc(C(=O)C(=O)N[C@H]2CN3CCC2CC3)c2ccccc21	Lassa entry inconclusive, MARV entry inh 28.2µM!
COc1cc(CNC(=O)CCCC/C=C/C(C)C)ccc1O	Lassa entry 25.1µM!
S=C=Nc1ccc(N=C=S)cc1	none
O=C(Nc1cc(C(F)(F)F)ccc1O)Nc1cc(C(F)(F)F)ccc1O	none
